# Changes are numbered by the printed parent chain. The full ranking holds about 24,000 sequences; the median of “enrichment r” is about 0.99, and the highest 2% start at about 3.7. The sample holds the highest values, similar sequences and a random draw of the others, so the mix is not that of the screen.
# T1: UNK ZnF1-3 (human, UniProt Q9C0B0 31-174)
# T1 sequence: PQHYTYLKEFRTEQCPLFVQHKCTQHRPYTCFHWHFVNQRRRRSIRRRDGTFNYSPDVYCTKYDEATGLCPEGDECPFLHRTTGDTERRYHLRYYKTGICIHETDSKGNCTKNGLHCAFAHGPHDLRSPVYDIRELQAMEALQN
# B1: chr5:31803264:31803265:+_ENSMUSG00000064037_ENSMUST00000076949|mus_mus|FALSE|FALSE (ssRNA)
# RNA: GGGAGUUCUACAGUCCGACGAUCUGGAAAUGAGGAAGCCAGGGCCUCAGUGAUGAUUGUCCCUGAAGCUGACCAGGUAAAUACUUCAAUCUGUCCAGGUGUGUCAAUCAAGACAUAUCUGAAUGUGUUCUGGGCCUUCUCAAUCAACAGAGGAUUGAGCAUCA
# B2: 64960267_64960387_5255_CDS_ENSG00000171988_ENST00000542921|human|control|control (ssRNA)
# RNA: GGGAGUUCUACAGUCCGACGAUCUGAGUGAGCUGGUUCUUCUCCUUUUUUACUGCGAAUAAGUCUACAUUCUCGACACUUUUGUAAAUUAGGCCCUAUCUCACAGCAGGAGUCAUCCUGUAAAAAGGAUUCCCCAGUUUGCUUCAACAGAGGAUUGAGCAUCA
# B3: chr4:76721835:76721836:+_ENSG00000138768_ENST00000264904|hu_mus|hu_hu_hu_mus_True|98_108 (ssRNA)
# RNA: GGGAGUUCUACAGUCCGACGAUCGUUGGCUGGGGUUUCUGAGAUGCCUCUGGAAUAUAACUCAUGUUUGCUAAUAAAUCCUAGUUUCUCUAUGAAAUUCUCUUUGCCAAUCCUCUUCUCUAUUAGUUGCUUUAGUUUCUCUUUCAACAGAGGAUUGAGCAUCA
# B4: chr1:241675328:241675329:-_ENSG00000091483_ENST00000366560|hu_hu|FALSE|FALSE (ssRNA)
# RNA: GGGAGUUCUACAGUCCGACGAUCGCUUUUAUUAACAUGAUCGUUGGGAUGCACAGGUAUCUUGCUGCCAAGUUCACCUCCUAACAUUUCAAUUGCUCUAUUGCUAAUGACUUCAUUUACAUUCAUAUUUGUCUGAGUUCCUGACAACAGAGGAUUGAGCAUCA
# B5: 21460886_21461006_6735_CDS_ENSMUSG00000042453_ENSMUST00000161356|mouse|control|control (ssRNA)
# RNA: GGGAGUUCUACAGUCCGACGAUCAGGAUUUUUGGUGCUUAUUUUACAGGUUGGCCCAGAGUAGCCCGGGUCACAUAUACACUUGGUUCCAUUGAUGCAGCUCCCGUGCCCAUAGCACAUCUCUUCACACUGGGGACCAAUGUACAACAGAGGAUUGAGCAUCA
# B6: chr10:121586544:121586545:+_ENSG00000198825_ENST00000369080|hu_mus|motif|central (ssRNA)
# RNA: GGGAGUUCUACAGUCCGACGAUCCGACUGCCUAAUCGAGGUGCUGACACAAUAAUCCCACAGCUUGGGAGAAUGUAAUCGGUUGGCCCUACGCUCUCUAAAGAAUUGGCUAGCUGCUUGUCUUCCUCCGACUUAGAAUUUGUACAACAGAGGAUUGAGCAUCA
# B7: chr2:153237265:153237266:-_ENSMUSG00000061411_ENSMUST00000109784|mus_mus|mus_mus_mus_hu_False|58_78 (ssRNA)
# RNA: GGGAGUUCUACAGUCCGACGAUCAAAAAAAAAAAAAAAAAAGUGUCCUUGUGCCCAAAGUCUCAGAUGCUUGGAGUGCAGCUAGAAACAGCUCUUUUGGAUCCCACCUCUUUCAAAAACAAAAUGUACCAACUGGUGAGGCAGCAACAGAGGAUUGAGCAUCA
# B8: 112580157_112582736_3545_CDS_ENSG00000153107_ENST00000341068|human|control|control (ssRNA)
# RNA: GGGAGUUCUACAGUCCGACGAUCCAAAUCUCUUAAAGUGAAUCCUACAUUAGUCAUCCAGACAACCAAUCUUUCAGCUAGACUAGAAACAGAUGUAGAAUGCCUGAAACUAAACCUGUUUUCCUCUUGUUCUACUUGCAACUUCAACAGAGGAUUGAGCAUCA
# B9: chr2:153237265:153237266:-_ENSMUSG00000061411_ENSMUST00000109784|mus_mus|mus_mus_mus_hu_False|78_98 (ssRNA)
# RNA: B7 RNA with A37G, C78U, A79G
# B10: chr2:153237265:153237266:-_ENSMUSG00000061411_ENSMUST00000109784|mus_mus|mus_mus_mus_hu_False|78_78 (ssRNA)
# RNA: B7 RNA with C78U, A79G
# B11: chr2:153237265:153237266:-_ENSMUSG00000061411_ENSMUST00000109784|mus_mus|mus_mus_mus_hu_False|78_108 (ssRNA)
# RNA: B7 RNA with A32G, C78U, A79G
# B12: chr2:153237265:153237266:-_ENSMUSG00000061411_ENSMUST00000109784|mus_mus|mus_mus_mus_hu_False|28_78 (ssRNA)
# RNA: B7 RNA with C78U, A79G, A115G
# B13: chr2:153237265:153237266:-_ENSMUSG00000061411_ENSMUST00000109784|mus_mus|FALSE|FALSE (ssRNA)
# RNA: GGGAGUUCUACAGUCCGACGAUCAAAAAAAAGAAAAGAAAAGUGUCCUUGUGCCCAAAGUCUCAGAUGCUUGGAGUGCAGCUAGAAACAGCUCUUUUGGAUCCCACCUCUUUCAGAAAACAGUGUACCAACUGGUGAGGCAGGCAACAGAGGAUUGAGCAUCA
# B14: 61074685_61077595_487_3pUTR_ENSG00000119541_ENST00000238497|human|control|control (ssRNA)
# RNA: GGGAGUUCUACAGUCCGACGAUCUCUUUUUUUCAGGAUCAUCAGAUUCUCCUUCCCCAUCACUGUCAUUCCCCUUCUCAUCUGCUGGACUCGGCUGUCCUUCUUUCACUGGCUUCUGUGCUUUUUUCUCUUUAUUUUUCAGGUCAACAGAGGAUUGAGCAUCA
# B15: chr7:149068622:149068623:-_ENSMUSG00000025139_ENSMUST00000001950|mus_hu|mus_mus_mus_hu_False|8_28 (ssRNA)
# RNA: GGGAGUUCUACAGUCCGACGAUCGUGAGGCCUCUGAGUGUGGCUUGUGGUCUGUCCUGGGUUAGAGUUGUUAAUAUCACGGAACAUACCAUCUAGAACGUUCCAGUCUGCCUGACUACCUUCAUUCGCAAGAGGGCAGAAAUCCAACAGAGGAUUGAGCAUCA
# B16: chr5:138634757:138634758:+_ENSMUSG00000036968_ENSMUST00000110934|mus_hu|FALSE|FALSE (ssRNA)
# RNA: GGGAGUUCUACAGUCCGACGAUCGUAGACCAAGUAUCUAUCCCACCUAAAUUAUCAGCAACUCCAGGCCAUGACCCAGUGUCCCAUUCUCCUUCACGGUUUGCUGGUGUGUAGCCUCCUGGAUACAGGCAAUGUAUAUAGAUCCAACAGAGGAUUGAGCAUCA
# B17: chr17:56552419:56552420:-_ENSMUSG00000013236_ENSMUST00000086828|mus_mus|mus_mus_mus_hu_False|58_88 (ssRNA)
# RNA: GGGAGUUCUACAGUCCGACGAUCAAAAAAUACACUAUUUAAAAAAAAAAGAAAAAAACGGGAUACAGUUACACUGACACUAUUAAAAGAAAGCUGGAUUCUGGUCCCAGCCCAGUGUCCCCAGGCUGCAGAGCGGGGAGGAGCCAACAGAGGAUUGAGCAUCA
# B18: chr17:56552419:56552420:-_ENSMUSG00000013236_ENSMUST00000086828|mus_mus|mus_mus_mus_hu_False|28_88 (ssRNA)
# RNA: B17 RNA with C77G, C79G, A81U, C107U, A108U, C112A, G114A, U115A
# B19: chr17:56552419:56552420:-_ENSMUSG00000013236_ENSMUST00000086828|mus_mus|mus_mus_mus_hu_False|8_88 (ssRNA)
# RNA: GGGAGUUCUACAGUCCGACGAUCAAAAAAUACACUAUUUAAAAAAAAAAGAAAAAAACGGGAUACAGUUACACUGAGAGUUUUAAAAGAAAGCUGGAUUCUGGUCCCAGCCCAGUGUCCCCAGGCUGAGUGCGGAAGAGGAGCCAACAGAGGAUUGAGCAUCA
# B20: chr17:56552419:56552420:-_ENSMUSG00000013236_ENSMUST00000086828|mus_mus|mus_mus_mus_hu_False|88_88 (ssRNA)
# RNA: B17 RNA with C77G, C79G, A81U
# B21: 30734625_30737523_1216_CDS_ENSG00000101337_ENST00000398022|human|control|control (ssRNA)
# RNA: GGGAGUUCUACAGUCCGACGAUCCAGGGAGCUGAGGAUCAUGGGGUACUGGGGGGGCCUGAAGACGUCGCCGUGCACCAACUUCCACCCAGACUCCUCCAUGGUGUCUUCAAUGUCAUCCUCCUUGUUGUAGUUGGCAAUGUCCAACAGAGGAUUGAGCAUCA
# B22: chr7:149068622:149068623:-_ENSMUSG00000025139_ENSMUST00000001950|mus_hu|mus_mus_mus_hu_False|68_68 (ssRNA)
# RNA: GGGAGUUCUACAGUCCGACGAUCGUGAGGCCUCUGAGUGUGGCUUGUGGUCUGUCCUGGGUUAGAGCUGCUGGUAACACGGAACAUACCAUCUAGAACGUUCCAGUCCCGCCUGACACCUUCAUUCCCAAUGGAGAAGAAAUCCAACAGAGGAUUGAGCAUCA
# Target: T1, UNK ZnF1-3
# Experiment: nsRBNS (natural sequence RNA bind-n-seq); RBNS binding buffer (assumed for nsRBNS): 25 mM Tris pH 7.5, 150 mM KCl, 3 mM MgCl2, 0.01% Triton X-100, 500 ug/ml BSA, 20 U/ml SUPERase-In, 4 C; UNK is unkempt and MSI1 is Musashi-1; names of the RNAs are library labels; protein concentration not given here; high values mean tight binding
row,Binder,binding signal [enrichment R]
1,B1,0.591
2,B2,0.8
3,B3,0.409
4,B4,0.465
5,B5,0.458
6,B6,1.12
7,B7,6.45
8,B8,0.842
9,B9,4.81
10,B10,5.71
11,B11,3.65
12,B12,4.56
13,B13,1.55
14,B14,0.231
15,B15,0.726
16,B16,0.757
17,B17,12.3
18,B18,8.27
19,B19,6.77
20,B20,7.69
21,B21,0.573
22,B22,0.824
